The record followed here is PubChem BioAssay AID463173 (ICCB-Longwood Screening Facility, Harvard Medical School, 2010).

Out of some 52,000 compounds screened, about 4,300 (8.3%) were called active. This is one part of a sample in which actives are shown more often than they occur. A number with no mark means an inactive call. Cut-off read from the data, not from the text of the source: active = survival mostly below about 52% (no sharp cut-off); inactive = mostly above about 56%.

This test deals with DeltatarO mutant. The test is described as follows: growth inhibition of S. aureus wild type versus tarO mutant, primary screen, teichoic acid synthesis inhibitors, RN4220, OD600 (AID 463173). To be noted: OD600, 18 h, active compounds read low, screened at 18.75 µg/mL (by protocol).
Regarding `CCC(Oc1ccccc1)C(=O)Nc1nccs1` (centres undefined), the survival is 79%.

Turning to `COc1ccc(-c2noc(-c3ccc(N4CCCC4)c([N+](=O)[O-])c3)n2)cc1`, the survival was 108%.

As for `O=C(CCCn1c(=O)c2cccn2c2cccnc21)NCCc1ccc(Cl)cc1`, the survival is 63%.

Consider `CCCCOc1ccccc1C(=O)N(Cc1cccc(F)c1)C1CCS(=O)(=O)C1` (centres undefined), for which the survival was 75%.

In the case of `CCOc1ccc(NC(=O)CSC2=Nc3ccccc3C3=NC(CCC(=O)NCc4cccs4)C(=O)N23)cc1` (centres undefined), the survival is 70%.

With `CC(=O)c1ccc(NC(=O)CCSc2nc(-c3ccco3)cc(C(F)(F)F)n2)cc1`, the survival was 46%.

As for `Nc1c(C(=O)Nc2cccc(F)c2)sc2nc(-c3cccs3)ccc12`, the survival was 69%.

Consider `O=C(COc1ccccc1F)Nc1ccc(-c2nc3ccccc3s2)cc1`, for which the survival was 67%.

Take `CCN(CC)CCCNC(=O)c1sc2nc3n(c(=O)c2c1C)CCCCC3`: the survival was 111%.

As to `O=C(CN1C(=O)CCSc2ccc(S(=O)(=O)N3CCCC3)cc21)Nc1cccc(F)c1`, the survival is 72%.

With `COc1cc(-c2nc3cc(Cl)ccc3o2)cc(OC)c1OC`, the survival is 87%.

As for `Cc1cccc(OCc2ccc(-c3nc(C#N)c(NCc4cccnc4)o3)o2)c1`, the survival was 79%.

In the case of `COC(=O)c1scc(-c2ccc(C)cc2)c1S(=O)(=O)N1CCN(c2ccc(OC)cc2)CC1`, the survival is 60%.

Take `Nc1nonc1-c1nc2ccccc2n1Cc1cccc(Cl)c1`: the survival is 80%.

Turning to `CC(=O)c1ccc(S(=O)(=O)Nc2cccc(-c3ccc(N4CCCC4)nn3)c2)cc1`, the survival is 89%.

In the case of `COc1ccc(OCC(=O)N2CCC(c3nc4ccccc4s3)CC2)cc1`, the survival was 68%.

Turning to `CCOc1ccc(N(CC)C(=O)c2nn(-c3ccc(OC)cc3)c(=O)c3c2c2ccccc2n3C)cc1`, the survival was 82%.

`CCOc1ccc(C(=O)Nc2c(C(=O)c3ccccc3)oc3ccccc23)cc1`: the survival was 72%.

Consider `O=C(CCNS(=O)(=O)c1cccc2nonc12)Nc1ccc(F)cc1`, for which the survival is 45% (active).

As for `CCN(c1cc(C)cc(C)c1)S(=O)(=O)c1nnc(NC(=O)C2CCCCC2)s1`, the survival was 105%.

`Cc1ccc(CNc2nccn(-c3cc(C)cc(C)c3)c2=O)cc1`: the survival is 95%.

Regarding `CSc1ccc(CCNC(=O)Cn2ncc3c(=O)oc4ccc(C)cc4c32)cc1`, the survival was 89%.

On to `CCOc1ccc(-n2c(C)nc3c(cnn3-c3ccc(C)cc3)c2=O)cc1`, for which the survival is 76%.

Consider `Cc1ccc(NC(=O)Nc2nnc(SCC(=O)Nc3ccc(F)cc3F)s2)cc1`, for which the survival was 102%.

In the case of `Cc1cc(C)c(NC(=O)C2CCN(c3nnc(C)c4c(C)n(-c5ccccc5)nc34)CC2)c(C)c1`, the survival was 52% (active).

As to `Cc1ccc(Cc2nc3ccccc3nc2SCC(=O)NCCC(C)C)cc1`, the survival is 112%.

In the case of `N=c1n(CC(=O)O)c2ccccc2n1Cc1ccccc1`, the survival is 84%.

With `Cc1nn(-c2cc(N3CCOCC3)ccc2N)c(=O)c2ccccc12`, the survival is 76%.

Regarding `COc1ccc(N2CCN(C(=O)c3ccc4c(c3)N(Cc3ccc(F)cc3)C(=O)c3ccccc3S4=O)CC2)cc1` (centres undefined), the survival was 116%.

For the compound `O=C(CSc1nccn1Cc1ccccc1)NCc1ccccc1Cl`, the survival is 92%.

Regarding `COc1cccc(Cn2nnc3c(=O)[nH]c(C4CCCN(C(=O)c5ccccc5Cl)C4)nc32)c1` (centres undefined), the survival is 80%.

With `O=C(Nc1nnc(S(=O)(=O)N2CCc3ccccc32)s1)c1ccccc1`, the survival was 12% (active).

As for `CCN(c1ccccc1C)S(=O)(=O)c1nnc(NC(=O)c2ccco2)s1`, the survival is 41% (active).

For the compound `COc1ccccc1OCCSc1nc2ccccc2n1CC(=O)N1CCOCC1`, the survival is 94%.

On to `COC(=O)c1ccn(-c2nc(-c3ccc(Cl)cc3)cc(C(F)(F)F)n2)n1`, for which the survival was 13% (active).

`CC(=O)Nc1c(C(=O)Nc2ccccc2F)oc2ccccc12`: the survival is 119%.

For the compound `COc1cc(SC)ccc1C(=O)N1CCn2c3c(c4cc(C)ccc42)CCCC31` (centres undefined), the survival was 70%.

For `COc1cc2nc(NCCc3ccccc3)n3nc(-c4cccnc4)nc3c2cc1OC`, the survival is 118%.

`CCc1ccc(CN(Cc2ccco2)C(=O)c2ccc(C)cc2)cc1`: the survival is 41% (active).

As for `CCOC(=O)C1CCN(c2nc3ccccc3nc2Cl)CC1`, the survival was -24% (active).

`O=C(O)C1CCN(C(=O)c2cccs2)CC1`: the survival was 88%.

For `O=C(Nc1ccc(F)cc1F)C1CCN(C(=O)c2cnn(-c3ccccc3)c2-n2cccc2)CC1`, the survival was 106%.

Take `Cc1ccc(C(=O)c2oc3ccccc3c2NC(=O)COc2ccc(C(C)C)cc2)cc1`: the survival is 73%.

Turning to `CC(SC(=S)N1CCCCCC1)C(=O)O` (centres undefined), the survival was 90%.

Consider `CCS(=O)(=O)c1ncc(Cl)c(C(=O)N(Cc2ccccc2)c2ccc(OC)cc2)n1`, for which the survival was 36% (active).

On to `CCOc1ccc(CNCCNC(=O)c2nonc2N)cc1`, for which the survival is 84%.

Consider `COc1cccc(OC(=O)N2CCOCC2)c1`, for which the survival was 103%.

`CCN(C(=O)c1oc2ccc(S(=O)(=O)N3CCCCCC3)cc2c1C)c1ccccc1`: the survival was 124%.

Turning to `COc1cc(Nc2nc(SCc3ccc(Cl)cc3)nc3ccccc23)cc(OC)c1`, the survival was 91%.

Regarding `COc1cc(Cn2c(=O)oc3ccc(C)cc32)ccc1OCCC(C)C`, the survival was -1% (active).

As for `COc1ccc(-c2cc(-c3ccccc3)nc(SCC(=O)Nc3ccccc3C)c2C#N)cc1`, the survival was 56% (active).

Regarding `COc1ccc(NC(=O)CSc2nc3cc(OC)c(OC)cc3c3nc(-c4ccccc4)nn23)cc1Cl`, the survival was 123%.

Take `CCC(=O)N1CCc2cc(S(=O)(=O)NC(CC(C)C)C(=O)NCc3ccc(C)cc3)ccc21` (centres undefined): the survival was 97%.

As to `CCSc1nnc2c(n1)OC(c1ccc(C)s1)Nc1ccccc1-2` (centres undefined), the survival is 71%.

For the compound `CC1=Nc2cc(C(=O)N3CCCCC3)ccc2Sc2ccc(C)cc21`, the survival is 48%.

Consider `Cc1ccc(CNC(=O)CN2C(=O)COc3ccc(S(=O)(=O)Nc4ccccc4)cc32)cc1`, for which the survival is -4% (active).

Regarding `CCC(C)NC(=O)CCCc1nnc2n(CC(C)C)c(=O)c3sccc3n12` (centres undefined), the survival was 94%.

For the compound `COc1ccc(NC(=O)CSc2nc(-c3ccco3)cc(C(F)(F)F)n2)cc1Cl`, the survival is 38% (active).

With `COc1ccc(NS(=O)(=O)c2ccc(-c3cnc(C4CC4)o3)cc2)cc1Cl`, the survival was 124%.

In the case of `COc1ccc(CCn2c3c(c(=O)[nH]c2=O)C(NC(=O)c2ccccc2OC)(C(F)(F)F)C(=O)N3)cc1OC` (centres undefined), the survival was 81%.

With `Cc1ccc(-n2ncc3c(N(C)Cc4ccccc4)ncnc32)cc1`, the survival was 89%.

Regarding `Clc1ccccc1OCCSc1nnc(-c2cccs2)o1`, the survival was 43%.

As for `O=C(Nc1ccc(C(F)(F)F)cc1)c1cc(S(=O)(=O)NC2CCCCC2)ccc1F`, the survival was 92%.

On to `COc1nc(-c2ccccc2)ccc1-c1noc(-c2ccccc2Br)n1`, for which the survival is -1% (active).

As to `CCC(C)NC(=O)c1cc2n(n1)CCCN(Cc1ccc(C)cc1)C2=O` (centres undefined), the survival is 74%.

As for `O=C(Cn1c(=O)n(-c2ccccc2)c(=O)c2c3c(sc21)CCCC3)Nc1ccc(F)cc1`, the survival was 98%.

For the compound `Cc1cc(N2CCN(C)CC2)nc2ccc(NC(=O)Nc3ccccc3Br)cc12`, the survival was 84%.

As to `CCOC(=O)c1c(C)[nH]c(C)c1S(=O)(=O)NCC(=O)Nc1ccc(CC)cc1`, the survival is 96%.

Take `Cc1cc(OC(C)C(=O)Nc2sc3c(c2C(N)=O)CCCC3)ccc1Cl` (centres undefined): the survival was 59%.

Take `CCOc1ccc(S(=O)(=O)N(CC(=O)N2CCCCC2)c2ccccc2)cc1`: the survival was 60%.

On to `O=C(NCCc1ccc(F)cc1)C(=O)NCC(c1ccc2c(c1)OCO2)N1CCOCC1` (centres undefined), for which the survival is 74%.

`CCCCCSc1ncnc2c1sc1nc(N3CCOCC3)c3c(c12)CCCC3`: the survival was 69%.

In the case of `Cc1ccc(NC(=O)CCCn2c(=O)c3cccn3c3ccccc32)cc1C`, the survival was 61%.

Turning to `O=c1c2ccccc2n(Cc2cccc(F)c2)c(=O)n1Cc1ccccc1Cl`, the survival is 29% (active).

Consider `Cc1cc(C)c2nc(NC(=O)c3ccc(S(=O)(=O)N4CCCC4)cc3)sc2c1`, for which the survival was 102%.

For the compound `CCCN1C(=O)C(O)(CC(=O)c2ccc(OC)c(OC)c2)c2ccccc21` (centres undefined), the survival was 146%.

For the compound `CCc1ccc2nc(N3CCCCC3)c(C#N)cc2c1`, the survival was 88%.

Take `Cc1oc(-c2ccccc2Cl)nc1CS(=O)CC(=O)NCc1ccccc1Cl` (centres undefined): the survival was 54%.

On to `O=C(CN(c1ccc2c(c1)OCCO2)S(=O)(=O)c1ccccc1)NCc1ccco1`, for which the survival is 85%.

In the case of `COc1ccc(CC(NC(C)=O)C(=O)N2CCN(C(=O)Nc3ccc(C#N)cc3)CC2)cc1` (centres undefined), the survival was 99%.

For the compound `Cn1c(=O)oc2cc(S(=O)(=O)N3CCC(C(=O)N4CCN(c5ccc(Cl)cc5)CC4)CC3)ccc21`, the survival is 56%.

As for `Cc1ccc(S(=O)(=O)c2nc(-c3ccco3)oc2SCc2ccc(F)cc2)cc1`, the survival is 66%.

Regarding `O=C(NC1CCCC1)c1ccc(CSc2nc3cccnc3n2Cc2ccccc2F)cc1`, the survival was 37% (active).

For the compound `CCN(CCCNC(=O)c1cc2cc3ccc(OC)cc3nc2s1)c1ccccc1`, the survival was 97%.

For the compound `Cc1cc(C)cc(NC(=O)C(=O)NCC(c2ccc3c(c2)OCO3)N2CCOCC2)c1` (centres undefined), the survival is 107%.

Regarding `Cc1cccc(Cn2c(-c3cccc(Br)c3)nc3ccccc32)c1`, the survival is 122%.

For `Cc1cccc(C)c1OCCSc1nc2ccccc2n1CC(=O)O`, the survival is 83%.

As to `CC(=O)Nc1c(C)nn(-c2ccccc2)c1N1CCC(C(=O)NCc2ccc(Cl)cc2)CC1`, the survival is 72%.

Consider `Cc1ccc2nc(N3CCN(c4ccc(F)cc4)CC3)c3nnnn3c2c1`, for which the survival is 55%.
